Laboratory results taken from PubChem BioAssay (NCI).
“And” between values parts separate entries of the source, which are not always exact repeats. Identical values can stand only once. About 83,000 compounds went through this panel and 20% of them were active in at least one assay; those are over-represented in the sample as a whole.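 How to read the values: 0–100, growth inhibition (40 = 60% inhibited); 0, no net growth; -100 to 0, cell death (-40 = 40% of starting cells died; -100 = all dead).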 Values without a mark were called inactive. The source made the active and inactive calls. How the source made its calls: active means growth percent below 10; inactive means the rest.

The molecules below were run on HL-60(TB) leukemia (assay: NCI-60 one-dose screen, 48 h (100 = growth as untreated, 0 = no growth, -100 = all killed)). Conditions: 10 µM unless noted.

| SMILES | growth |
| --- | --- |
| CN1CCC(CN2c3ccccc3Sc3ccccc32)C1 (centres undefined) | 63.9% |
| C=CC[N+]1(CC)CCN=C1CCCCCCCCCCCCCCCCC (centres undefined) | -59.5% (active) |
| CS(=O)(=O)Nc1cc(-c2ccc3ncnc(Nc4ccc5c(cnn5Cc5ccccn5)c4)c3c2)cnc1Cl | 56.5% |
| CN1CCN(Cn2nc(-c3cc(Cl)cc(Cl)c3Cl)n(/N=C/c3ccc(Cl)cc3)c2=S)CC1 | -38.6% (active) |
| CCN(CC)C(Cl)=Nc1ccc(Cl)cc1 | 99.3% |
| COc1ccc(C(=O)COc2ccc(/C=C3\Oc4ccc5ccccc5c4C3=O)cc2)cc1 | 87.3% |
| Cc1[nH]c(=O)[nH]c(=O)c1CCSSCCc1c(C)[nH]c(=O)[nH]c1=O | 99.5% |
| CC(=O)Nc1ccc(Sc2ccc(NC(C)=O)cc2)cc1 | 73.1% |
| CCN1CCN(C(=O)[C@]23CCC(C)(C)C[C@@H]2C2=CC[C@@H]4[C@@]5(C)CCC(=O)C(C)(C)[C@@H]5CC[C@@]4(C)[C@]2(C)CC3)CC1 | -35.8% (active) |
| Cc1ccc(/C=N/Nc2nc(Nc3ccccc3)nc(-n3nc(C)cc3C)n2)cc1 | 53.3% |
| C=C(c1ccc(C(=O)O)cc1)c1cc2c(cc1C)C(C)(C)CCC2(C)C | 59.3% and 74.6% |
| O=c1[nH]c2ccccc2cc1-c1nc2ccc(Cl)cc2[nH]1 | -26.1% (active) |
| NS(=O)(=O)c1ccc(CCN2C(=O)C=CC2=O)cc1 | 99.6% |
| COc1cc(-c2c3c(c(Br)n2Cc2ccccc2)-c2nc(N)sc2CC3)cc(OC)c1OC | 68.4% |
